Results taken from publication PMC5540273 (PLoS ONE, 2017).

The molecules below were run on DDR1.
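Note: kd values determined as follow-up on hits from a single-replicate KINOMEscan panel screen.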

Q: `CS(=O)(=O)CCNCc1nc(-c2ccc3ncnc(Nc4ccc(OCc5ccccc5)c(Cl)c4)c3c2)cs1.Cl` [GW582764] was tested. Which Kd did it give?
A: The Kd was over 10000 nM.

Q: With `COc1ccc2cc(-c3nc(-c4ccccc4C(C)C)[nH]c3-c3ccncc3)ccc2c1` [SB-660566] as the molecule, how does the Kd read?
A: The Kd was 330 nM.

Q: How did the Kd turn out when `Cc1ccc(NC(=O)c2ccc(Cl)cc2)cc1-c1ccc(C(=O)Nc2ccncc2)cc1` [GSK1398467] was run?
A: The Kd was 710 nM.

Q: With `Nc1nccc(-c2c(-c3ccc(F)cc3)ncn2C2CCN(Cc3ccccc3)CC2)n1` [SB-219980] as the molecule, how does the Kd read?
A: The Kd was 140 nM.

Q: With `CS(=O)(=O)Cc1ccc(Nc2nccc(-c3c(-c4cccc(NC(=O)C5CCCCC5)c4)nn4ncccc34)n2)cc1` [GSK350559] as the molecule, how does the Kd read?
A: Its Kd is 23 nM.

Q: For `Cc1ccc(NC(=O)Nc2ccccc2)cc1-c1ccc(C(=O)Nc2ccncc2)cc1` [GSK1398471], which Kd is on record?
A: The Kd was 180 nM.

Q: `Cc1ccc(NC(=O)Nc2ccc(Cl)cc2)cc1-c1ccc(C(=O)Nc2ccncc2)cc1` [GSK1398472] was tested. Which Kd did it give?
A: Its Kd is 73 nM.

Q: How did the Kd turn out when `Cc1ccc(NC(=O)Nc2ccc(Cl)c(C(F)(F)F)c2)cc1-c1ccc(C(=O)Nc2ccncc2)cc1` [GSK1398470] was run?
A: Its Kd is 120 nM.

Q: For `COc1cccc(NC(=O)Nc2ccc(C)c(-c3ccc(C(=O)Nc4ccncc4)cc3)c2)c1` [GSK1398474], which Kd is on record?
A: Its Kd is 270 nM.

Q: `COc1ccc(Nc2nccc(N3CCC(NC(=O)c4cc5ccccc5s4)C3)n2)cc1` (stereo not drawn) [GSK1379738] was tested. Which Kd did it give?
A: The Kd was over 10000 nM.

Q: With `COc1cccc(C2=C(Nc3cc(Cl)c(O)c(Cl)c3)C(=O)NC2=O)c1` [SB-390767] as the molecule, how does the Kd read?
A: Its Kd is over 10000 nM.

Q: `Cc1ccc(NC(=O)Nc2ccccc2F)cc1-c1ccc(C(=O)Nc2ccncc2)cc1` [GSK1398477] was tested. Which Kd did it give?
A: Its Kd is 180 nM.

These molecules were tested on T1, DMPK2.
T1 construct: gene CDC42BPG

Q: How did the Kd turn out when `Fc1ccc(-c2nn3cccc(F)c3c2-c2ccncc2)cc1` [GW475620] was run?
A: Its Kd is 1000 nM.

Q: How did the Kd turn out when `Fc1ccc(-c2nc3n(c2-c2ccncc2)CCS3)cc1` [GI98581] was run?
A: The Kd was 1200 nM.

Q: With `CC(=O)c1c(C)c2cnc(Nc3ccc(N4CCNCC4)cn3)nc2n(C2CCCC2)c1=O` as the molecule, how does the Kd read?
A: The Kd was over 10000 nM.

Q: With `CCn1c(-c2c(N)noc2C)nc2cnccc21` [SB-737856] as the molecule, how does the Kd read?
A: Its Kd is over 10000 nM.

Each molecule was assayed on T2, DRAK1.
T2 construct: gene STK17A

Q: With `CC[C@@H]1CO[C@H](C(=O)Nc2ccccc2)CN1c1cc(-c2ccc3c(N)n[nH]c3c2)nc(NC)n1` [GSK2376236] as the molecule, how does the Kd read?
A: The Kd was 220 nM.

Q: Which Kd does the source give for `CC(C)c1cc(-c2ccc3c(N)n[nH]c3c2)nc(N)n1` [GSK2250882] here?
A: The Kd was 29 nM.

Q: With `Cn1cncc1-c1cc2c(Nc3ccc(OCc4ccccc4)cc3)ncnc2cn1` [GW281179] as the molecule, how does the Kd read?
A: The Kd was over 10000 nM.

Q: `CNc1cc(-c2ccc3c(N)n[nH]c3c2)nc(N)n1` [GSK2224810] was tested. Which Kd did it give?
A: Its Kd is 89 nM.

Q: `CNc1nc(-c2ccc3c(N)n[nH]c3c2)cc(N2C[C@@H](C(=O)Nc3ccccc3)CC[C@H]2C)n1` [GSK2298859] was tested. Which Kd did it give?
A: The Kd was 89 nM.
